Platelet DG rel: inhibitors of platelet dense granule secretion, primary screen, cell-based, MLPCN, human platelets; 300,000 compounds, 0.22% hits; inhibition, %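 (compounds screened at 7.5 µM in platelet-rich plasma)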; human platelet-rich plasma, SFLLRN dense granule ATP release, luminescence; AID 1663, 2009;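 active = mean replicate score, as percent of positive control, at or above 50; inconclusive = mean below 50 but at least one replicate at or above 50; inactive = mean and every replicate below 50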
KLF5 inhibitor: KLF5 expression inhibitors, primary screen, DLD-1 cells, luminescence; DLD-1 KLF5 promoter-luciferase reporter; inhibition, % at 5 µM; 290,000 compounds, 0.23% hits; AID 1700, 2009;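 active = inhibition above a per-plate limit of that plate's mean compound inhibition plus 3 SD, cut at about 60% in these data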;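 note: higher means less KLF5 promoter-driven luciferase light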
Wee1 degr inh: Wee1 degradation inhibitors, primary screen, cell-based, HeLa, Wee1K328M-luciferase, luminescence | HeLa Luc-Wee1K328M stability; 100% = proteasome inhibitor MG132 effect | reporter increase, % at 5 µM | 220,000 compounds, 1.2% hits;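 active = activation above the mean of all tested compounds plus 3 SD, set per screening run, cut at about 8.8% in these data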;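 note: cells exposed to compound for 20 h before luminescence read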
Target sequence (P30291 whole entry K328M): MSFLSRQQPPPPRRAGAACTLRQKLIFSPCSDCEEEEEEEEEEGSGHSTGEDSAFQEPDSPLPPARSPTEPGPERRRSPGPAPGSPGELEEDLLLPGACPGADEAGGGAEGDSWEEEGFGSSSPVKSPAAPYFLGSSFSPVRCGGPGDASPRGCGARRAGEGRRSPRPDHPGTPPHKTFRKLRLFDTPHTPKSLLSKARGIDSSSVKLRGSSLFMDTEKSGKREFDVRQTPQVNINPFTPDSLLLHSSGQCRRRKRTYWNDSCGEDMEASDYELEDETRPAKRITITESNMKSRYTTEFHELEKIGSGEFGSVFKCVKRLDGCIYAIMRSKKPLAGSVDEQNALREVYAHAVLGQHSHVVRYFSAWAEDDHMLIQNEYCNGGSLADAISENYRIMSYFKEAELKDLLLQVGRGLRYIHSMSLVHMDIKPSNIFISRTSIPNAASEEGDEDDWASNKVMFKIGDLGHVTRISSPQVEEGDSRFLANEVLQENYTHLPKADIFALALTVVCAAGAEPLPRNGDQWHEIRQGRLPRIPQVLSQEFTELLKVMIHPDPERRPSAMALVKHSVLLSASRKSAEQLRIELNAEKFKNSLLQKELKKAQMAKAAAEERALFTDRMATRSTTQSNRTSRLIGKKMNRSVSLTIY
aSyn 5UTR inh: MLPCN primary screen, SNCA 5' untranslated region; inhibition, % (tested at 7.5 µM); alpha-synuclein 5'UTR reporter, inhibitor activity; 300,000 compounds, 0.82% hits; in the data active = inhibition above about 60%; inconclusive = no clear call, values can overlap the other calls;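 note: H4 neuroglioblastoma cells stably carrying SNCA 5'UTR luciferase fusion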
HIF act: HIF pathway transcriptional activators, primary screen, cell-based, U2OS HRE-luciferase, luminescence; U2OS HRE-luciferase reporter; normalized: DMSO 0%, desferrioxamine 100%; activation, % at 7.5 µM (by protocol); 300,000 compounds, 0.32% hits; AID 1910, 2009;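 active = mean activation of at least 10% of the iron chelator positive control signal, with at least half of replicates also reaching 10%; inconclusive = mean and replicate majority disagree about reaching 10%; inactive = mean and most replicates under 10%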
Numbers stand for hits; – = inactive; ? = inconclusive; · = no result given. Only some compounds are listed: those with a hit (about 2.1% of all), similar ones and a draw of the others.

SMILES	Platelet DG rel	KLF5 inhibitor	Wee1 degr inh	aSyn 5UTR inh	HIF act
Cc1nc2ccc(NC(=O)NC(=O)c3c(Cl)cccc3Cl)cc2o1	–	–	10	–	–
Cc1cc(C)n(CCC(=O)Nc2ccc3c(c2)OCCO3)n1	–	–	·	–	–
Cc1ccc(S(=O)(=O)N2CCN(C(=O)Cc3ccccc3)CC2)cc1	–	–	–	–	–
COc1ccc(O)c(/C=N/NC(=O)c2c(C)nnn2-c2nonc2N)c1	–	–	–	64	–
O=C(NCC1CC1)c1cc(-c2ccccc2)nn1CC1CC(c2cccc([N+](=O)[O-])c2)=NO1 (centres undefined)	–	·	·	–	–
COc1ccc(/C=N/NC(C)(C)C)c(OC)c1	–	–	–	–	–
CCOC(=O)c1ccc(Nc2ncnc3c2cnn3C)cc1	–	–	–	–	–
COc1ccc(Nc2oc(COc3ccccc3OC)nc2C#N)cc1	–	–	–	98	–
O=C(NC1CCCCC1)C1CCC(=O)N(Cc2cccc(C(F)(F)F)c2)C1 (centres undefined)	–	–	·	–	–
Cc1cccc(N2CC(C(=O)Nc3nccs3)CC2=O)c1C (centres undefined)	–	–	·	–	–
Cc1ccc(C)c(OCC(=O)O/N=C(\N)c2cccc([N+](=O)[O-])c2)c1	–	–	–	–	113.7
O=C(c1sc2ccccc2c1Cl)N(Cc1ccccc1)C1CCS(=O)(=O)C1 (centres undefined)	–	–	–	–	–
CCCc1c(C)nc(N2CCN(c3ccccc3F)CC2)[nH]c1=O	–	–	·	–	–
Cc1cc(C)cc(C(=O)N2CC(=O)Nc3ccccc32)c1	–	–	–	110.1	–
O=C(NCc1nc(-c2ccccc2)no1)c1cccs1	–	–	–	–	–
CC(C)c1ccc(/C=N/Nc2ccc(C(=O)O)cc2)cc1	–	–	–	85	–
COc1ccc(C2=NOC(C(=O)NCc3cccs3)C2)cc1OC (centres undefined)	–	–	–	–	–
O=C(NCCS(=O)(=O)N1CCN(c2ccc(F)cc2)CC1)c1ccc(Br)o1	–	–	·	127.2	–
Cc1ccc(Oc2nc3ccccn3c(=O)c2/C=C(\C#N)C(=O)NC2CCS(=O)(=O)C2)c(C)c1 (centres undefined)	51.4	–	·	–	–
Cc1ccc(NC(=O)c2cccc(S(=O)(=O)N3CCN(c4ccccc4)CC3)c2)nc1	–	·	·	–	–
CCOC(=O)c1ccc(N2C(=O)c3n[nH]c(C)c3C2c2ccc(OC)cc2OC)cc1 (centres undefined)	–	–	–	–	–
CCCc1nc2ccc(NC(=O)NCCC(=O)OCC)cc2c(=O)n1Cc1ccc(Cl)cc1	–	–	–	–	–
O=[N+]([O-])c1cccc(NC(=S)Nc2nc(-c3ccc(Cl)cc3Cl)cs2)c1	–	–	·	73	–
CCOc1cc(/C=N/Nc2cccc(C(=O)O)c2)ccc1OC(=O)c1ccccc1	–	–	–	98	–
O=C(CNC(=O)c1ccccc1Cl)N/N=C/c1ccc2c(c1)OCO2	–	–	·	–	–
SMILES	Platelet DG rel	KLF5 inhibitor	Wee1 degr inh	aSyn 5UTR inh	HIF act
CCCC(=O)NC(c1cccs1)c1cc(Cl)c2cccnc2c1O (centres undefined)	–	–	–	99	29
CC1CCc2sc(C(=O)OC(C)C(=O)Nc3ncc(Cl)cc3Cl)cc2C1 (centres undefined)	–	–	10	–	–
CCCCC(=O)Nc1ccc(NC(=O)CC)cc1OC	–	–	–	–	18.5
CCCc1nc2ccccc2c(=O)n1/N=C/c1ccccc1O	–	–	–	–	13.3
O=C(c1sc2ccccc2c1Cl)N(Cc1ccccc1Cl)C1CCS(=O)(=O)C1 (centres undefined)	–	–	9.4	–	–
CCCCNC(=O)CNC(=S)N(Cc1ccccc1F)C1CCCCC1	–	–	9.1	–	–
O=c1oc(Nc2ccc(F)cc2)nc2ccccc12	70	–	–	–	–
O=C(c1ccco1)n1nc(-c2cccnc2)nc1NCc1ccco1	–	–	–	–	–
CCN(CC)CCCNC(=O)c1ccc(CS(=O)(=O)c2ccccc2OC)o1	–	–	·	–	–
Cc1ccc(NC(=O)N2CCC(NC(=O)c3ccco3)CC2)cc1	–	–	·	–	–
CCOc1ccccc1CNC(=O)C1Cc2cc(S(=O)(=O)N3CCCCC3)ccc2N1C(C)=O (centres undefined)	–	–	·	–	–
CCn1c(CN2CCN(c3cccc(C)c3C)CC2)n[nH]c1=S	–	–	–	–	–
O=[N+]([O-])c1cc(O)c2ncccc2c1	–	–	–	70.1	–
Cc1cccc(Nc2nc(-c3cccs3)cs2)n1	–	–	18.3	–	–
Cc1ccc2[nH]c(=O)c3cc(C(=O)N(C)c4ccc(C)c(C)c4)sc3c2c1	74.4	–	–	–	–
O=[N+]([O-])c1ccccc1OCCCOc1cccc2cccnc12	–	–	·	–	–
Cc1cccc2sc(N(CCN3CCOCC3)C(=O)CCS(=O)(=O)c3ccccc3)nc12	–	·	·	–	–
